The supplement of paper PMC10849652
Of roughly 8,800 targets only a part is listed; those with a hit were picked by preference. About 0.5% of all pairs of compound and target were hits.

What was measured:
Assay in all cases: log2 fold change, soluble protein after heating vs DMSO (PISA); higher = thermal stabilisation; K562 lysate, 10 uM; active = over 0.2 and 3.5 SD of the protein, either way, in both replicates (recomputed)
[1] = compound: CS(=O)(=O)CCNCc1ccc(-c2ccc3ncnc(Nc4ccc(OCc5cccc(F)c5)c(Cl)c4)c3c2)o1 [lapatinib]
Outline: (§1)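 K562 pellets were dounce-homogenised in PBS pH 7.4 containing 1 mM MgCl2, and the crude extract, at 1 mg/mL protein, was exposed to 10 μM compound for 30 min. Aliquots were heated for 3 min across 48°C-58°C, pooled, brought to 0.5% NP-40 at 4°C and spun at 21,000xg for 90 min, with the supernatant taken as soluble protein. TMTpro 16plex LC-MS/MS with equalised channel sums quantified that protein. Values are log-two fold changes in thermal stability relative to solvent controls, taken from duplicates.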

[2] = compound: CS(=O)(=O)N1CCN(Cc2cc3nc(-c4cccc5[nH]ncc45)nc(N4CCOCC4)c3s2)CC1 [pictilisib]
Outline: as §1

[3] = compound: C[C@@H](Oc1cc(-c2cnn(C3CCNCC3)c2)cnc1N)c1c(Cl)ccc(F)c1Cl [crizotinib]
Outline: as §1

[4] = compound: C[C@H](C1=CC=C(C=C1)C(=O)NC2=C3C=CNC3=NC=C2)N
Outline: as §1

[5] = compound: C[C@H](Nc1ncnc2nc[nH]c12)c1cc2cccc(Cl)c2c(=O)n1-c1ccccc1 [duvelisib]
Outline: as §1

[6] = compound: Cc1cc(Nc2cc(CN3CCOCC3)c3nc(C)c(Cc4ccc(Cl)cc4F)n3n2)n[nH]1 [gandotinib]
Outline: as §1

[7] = compound: Cc1cc(Nc2cc(N3CCN(C)CC3)nc(Sc3ccc(NC(=O)C4CC4)cc3)n2)n[nH]1 [tozasertib]
Outline: as §1

[8] = compound: Cc1ccc(-n2nc(C(C)(C)C)cc2NC(=O)Nc2ccc(OCCN3CCOCC3)c3ccccc23)cc1 [doramapimod]
Outline: as §1

[9] = compound: Cc1ccc(NC(=O)c2ccc(CN3CC[C@H](N(C)C)C3)c(C(F)(F)F)c2)cc1Nc1nccc(-c2cncnc2)n1 [bafetinib]
Outline: as §1

[10] = compound: Cc1cccc(CC(=O)N2CCc3c2ccc(-c2cn(C)c4ncnc(N)c24)c3F)n1
Outline: as §1

Measured: log2 fold change

KIF4B (UniProt Q2VIQ3)
UniProt Q2VIQ3, sequence (Q2VIQ3 whole entry, looked up): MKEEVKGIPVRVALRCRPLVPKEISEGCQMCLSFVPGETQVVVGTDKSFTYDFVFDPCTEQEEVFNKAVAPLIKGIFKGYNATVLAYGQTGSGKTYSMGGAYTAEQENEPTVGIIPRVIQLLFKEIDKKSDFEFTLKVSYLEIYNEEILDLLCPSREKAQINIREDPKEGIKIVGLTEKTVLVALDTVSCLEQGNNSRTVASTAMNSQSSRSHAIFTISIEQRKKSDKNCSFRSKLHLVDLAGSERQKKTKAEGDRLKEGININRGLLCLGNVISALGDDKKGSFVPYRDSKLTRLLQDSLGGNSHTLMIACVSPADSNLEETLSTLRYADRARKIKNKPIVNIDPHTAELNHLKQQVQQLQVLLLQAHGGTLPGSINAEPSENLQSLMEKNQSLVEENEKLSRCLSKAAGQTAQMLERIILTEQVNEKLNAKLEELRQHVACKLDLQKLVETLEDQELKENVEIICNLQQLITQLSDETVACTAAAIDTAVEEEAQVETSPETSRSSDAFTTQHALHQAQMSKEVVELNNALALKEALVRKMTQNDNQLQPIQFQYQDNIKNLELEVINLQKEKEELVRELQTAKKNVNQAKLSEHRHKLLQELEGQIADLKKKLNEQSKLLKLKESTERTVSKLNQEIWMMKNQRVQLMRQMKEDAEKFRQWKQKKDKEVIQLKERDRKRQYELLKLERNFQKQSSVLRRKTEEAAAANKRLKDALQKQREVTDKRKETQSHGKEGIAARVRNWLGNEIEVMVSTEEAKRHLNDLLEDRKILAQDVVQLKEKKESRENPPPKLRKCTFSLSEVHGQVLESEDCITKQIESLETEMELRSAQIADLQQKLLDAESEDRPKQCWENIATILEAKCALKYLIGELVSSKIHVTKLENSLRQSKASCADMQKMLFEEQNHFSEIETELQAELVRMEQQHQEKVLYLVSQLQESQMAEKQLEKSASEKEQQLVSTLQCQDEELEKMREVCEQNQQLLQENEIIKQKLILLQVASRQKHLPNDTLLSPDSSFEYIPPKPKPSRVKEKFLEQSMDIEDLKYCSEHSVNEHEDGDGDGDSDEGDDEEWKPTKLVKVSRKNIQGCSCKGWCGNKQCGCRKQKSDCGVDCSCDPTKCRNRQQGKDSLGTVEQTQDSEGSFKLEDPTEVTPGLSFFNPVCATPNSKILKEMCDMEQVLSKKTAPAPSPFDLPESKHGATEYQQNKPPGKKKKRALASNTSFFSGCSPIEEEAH
inactive: [1] 0.03 | [2] -0.001 | [3] -0.02 | [4] 0.029 | [5] -0.023 | [6] -0.051 | [7] -0.033 | [8] 0.015 | [9] -0.04 | [10] 0.035

KLHL12 isoform 2 (UniProt Q53G59)
inactive: [1] 0.023 | [2] 0.048 | [3] 0.016 | [5] 0.084 | [8] 0.003 | [9] -0.131

MED16 (UniProt Q9Y2X0)
inactive: [1] -0.014 | [2] -0.154 | [3] 0.03 | [4] 0.167 | [5] -0.027 | [7] 0.012 | [8] 0.021 | [9] 0.051 | [10] -0.065
active: [6] -0.261

LRWD1 (UniProt Q9UFC0)
UniProt Q9UFC0, sequence (Q9UFC0 whole entry, looked up): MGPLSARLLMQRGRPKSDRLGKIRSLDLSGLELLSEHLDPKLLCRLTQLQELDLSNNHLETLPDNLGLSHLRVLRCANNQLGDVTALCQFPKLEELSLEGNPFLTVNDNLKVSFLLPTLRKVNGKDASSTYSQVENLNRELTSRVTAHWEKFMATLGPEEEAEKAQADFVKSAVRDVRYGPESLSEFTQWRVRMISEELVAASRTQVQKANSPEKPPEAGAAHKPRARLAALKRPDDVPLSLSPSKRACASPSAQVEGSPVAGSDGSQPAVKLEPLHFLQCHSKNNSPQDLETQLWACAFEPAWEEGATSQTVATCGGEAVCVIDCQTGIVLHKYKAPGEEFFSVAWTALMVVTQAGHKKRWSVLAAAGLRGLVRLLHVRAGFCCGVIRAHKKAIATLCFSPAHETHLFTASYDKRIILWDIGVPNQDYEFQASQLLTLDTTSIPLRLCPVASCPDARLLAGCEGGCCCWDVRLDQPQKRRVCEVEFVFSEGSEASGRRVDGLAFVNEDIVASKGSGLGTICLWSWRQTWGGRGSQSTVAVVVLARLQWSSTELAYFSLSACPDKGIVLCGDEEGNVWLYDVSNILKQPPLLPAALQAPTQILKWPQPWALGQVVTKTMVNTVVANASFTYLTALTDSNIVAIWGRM
inactive: [1] -0.026 | [2] -0.049 | [3] -0.199 | [4] -0.011 | [5] 0 | [6] -0.102 | [7] -0.007 | [8] 0.029 | [9] -0.082 | [10] 0.019

LAS1L (UniProt Q9Y4W2)
UniProt Q9Y4W2, sequence (Q9Y4W2 whole entry, looked up): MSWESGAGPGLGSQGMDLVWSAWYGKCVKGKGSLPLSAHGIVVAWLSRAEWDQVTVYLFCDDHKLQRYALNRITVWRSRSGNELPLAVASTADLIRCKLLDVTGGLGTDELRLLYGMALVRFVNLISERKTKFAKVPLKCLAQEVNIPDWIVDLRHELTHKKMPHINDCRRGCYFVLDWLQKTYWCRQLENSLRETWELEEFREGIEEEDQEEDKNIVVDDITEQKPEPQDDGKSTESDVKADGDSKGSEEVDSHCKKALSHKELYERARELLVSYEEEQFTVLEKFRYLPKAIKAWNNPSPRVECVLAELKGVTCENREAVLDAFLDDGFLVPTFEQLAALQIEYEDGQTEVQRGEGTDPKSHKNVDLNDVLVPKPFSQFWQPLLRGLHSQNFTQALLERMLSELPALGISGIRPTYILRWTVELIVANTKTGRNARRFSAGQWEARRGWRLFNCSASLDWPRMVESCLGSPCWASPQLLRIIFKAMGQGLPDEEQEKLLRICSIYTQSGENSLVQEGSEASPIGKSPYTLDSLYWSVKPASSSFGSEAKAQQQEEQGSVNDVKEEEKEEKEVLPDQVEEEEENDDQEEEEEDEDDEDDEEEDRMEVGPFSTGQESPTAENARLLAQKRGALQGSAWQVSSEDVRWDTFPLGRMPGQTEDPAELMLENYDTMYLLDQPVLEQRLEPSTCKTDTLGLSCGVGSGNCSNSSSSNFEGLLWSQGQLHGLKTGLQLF
active: [10] 0.233
inactive: [1] -0.004 | [2] -0.033 | [3] -0.05 | [4] -0.051 | [5] -0.003 | [6] 0.017 | [7] 0.043 | [8] 0.011 | [9] -0.004

LRRC40 (UniProt Q9H9A6)
inactive: [1] -0.004 | [2] -0.012 | [3] -0.007 | [4] 0.015 | [5] -0.025 | [6] -0.088 | [7] 0.014 | [8] 0.009 | [9] -0.028 | [10] -0.032

KRIT1 (UniProt O00522)
UniProt O00522, sequence (O00522 whole entry, looked up): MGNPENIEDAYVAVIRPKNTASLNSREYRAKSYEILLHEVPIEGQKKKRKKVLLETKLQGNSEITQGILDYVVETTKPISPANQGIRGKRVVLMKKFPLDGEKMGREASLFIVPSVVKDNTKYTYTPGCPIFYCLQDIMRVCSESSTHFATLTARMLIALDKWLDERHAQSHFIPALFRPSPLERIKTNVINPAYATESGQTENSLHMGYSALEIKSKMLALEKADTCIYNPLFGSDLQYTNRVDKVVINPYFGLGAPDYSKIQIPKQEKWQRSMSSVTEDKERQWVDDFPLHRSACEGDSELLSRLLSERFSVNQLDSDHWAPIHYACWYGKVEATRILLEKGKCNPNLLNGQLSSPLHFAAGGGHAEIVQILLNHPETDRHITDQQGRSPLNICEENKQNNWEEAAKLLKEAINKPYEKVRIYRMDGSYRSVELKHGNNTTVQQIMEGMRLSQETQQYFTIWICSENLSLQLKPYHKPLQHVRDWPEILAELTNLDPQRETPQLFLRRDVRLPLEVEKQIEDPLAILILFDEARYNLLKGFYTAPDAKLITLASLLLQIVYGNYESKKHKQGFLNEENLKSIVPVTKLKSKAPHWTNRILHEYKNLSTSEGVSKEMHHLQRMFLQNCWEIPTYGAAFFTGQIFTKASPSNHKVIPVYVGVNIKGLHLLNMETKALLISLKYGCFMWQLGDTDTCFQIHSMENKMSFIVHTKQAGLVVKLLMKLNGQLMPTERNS
inactive: [1] -0.115 | [2] -0.058 | [3] -0.07 | [5] -0.001 | [7] -0.043 | [8] 0.016 | [9] -0.041

MARK2 (UniProt E9PC69)
inactive: [1] 0.003 | [2] 0.052 | [3] -0.14 | [4] 0.131 | [5] -0.068 | [6] -0.166 | [7] -0.233 | [8] 0.075 | [9] -0.071 | [10] 0.025

METTL21A (UniProt Q8WXB1)
UniProt Q8WXB1, sequence (Q8WXB1 whole entry, looked up): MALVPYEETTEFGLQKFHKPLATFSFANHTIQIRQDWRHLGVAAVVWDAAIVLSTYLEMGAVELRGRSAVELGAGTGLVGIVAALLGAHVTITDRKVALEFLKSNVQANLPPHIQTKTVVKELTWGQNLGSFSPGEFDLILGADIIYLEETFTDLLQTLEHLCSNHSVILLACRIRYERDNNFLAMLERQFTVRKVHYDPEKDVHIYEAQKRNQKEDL
inactive: [1] 0.004 | [2] 0.06 | [3] -0.043 | [4] -0.083 | [5] 0.131 | [6] 0.038 | [8] -0.081 | [9] -0.04 | [10] 0.016

MAP4K5 (UniProt Q9Y4K4)
inactive: [1] -0.035 | [2] 0.044 | [4] 0.013 | [5] -0.021 | [6] 0.055 | [7] 0.152 | [8] -0.04 | [9] -0.046 | [10] 0.112

MAPK9 (UniProt P45984)
UniProt P45984, sequence (P45984 whole entry, looked up): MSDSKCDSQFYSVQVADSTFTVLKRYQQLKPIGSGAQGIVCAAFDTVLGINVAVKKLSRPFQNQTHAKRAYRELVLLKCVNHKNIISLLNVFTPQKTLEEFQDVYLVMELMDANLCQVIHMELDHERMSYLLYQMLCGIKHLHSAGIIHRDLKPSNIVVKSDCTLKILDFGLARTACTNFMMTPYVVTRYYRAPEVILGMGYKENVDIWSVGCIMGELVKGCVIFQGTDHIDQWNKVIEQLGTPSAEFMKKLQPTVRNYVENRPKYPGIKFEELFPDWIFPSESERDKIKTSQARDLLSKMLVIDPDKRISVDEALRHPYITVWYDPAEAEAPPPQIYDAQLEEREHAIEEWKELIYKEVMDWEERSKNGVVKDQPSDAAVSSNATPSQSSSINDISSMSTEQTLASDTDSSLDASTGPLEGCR
inactive: [1] 0.001 | [2] 0.088 | [3] -0.021 | [4] 0.026 | [5] 0.006 | [6] 0.035 | [7] 0.033 | [8] 0.192 | [9] -0.011 | [10] -0.15

MPZL1 (UniProt O95297)
UniProt O95297, sequence (O95297 whole entry, looked up): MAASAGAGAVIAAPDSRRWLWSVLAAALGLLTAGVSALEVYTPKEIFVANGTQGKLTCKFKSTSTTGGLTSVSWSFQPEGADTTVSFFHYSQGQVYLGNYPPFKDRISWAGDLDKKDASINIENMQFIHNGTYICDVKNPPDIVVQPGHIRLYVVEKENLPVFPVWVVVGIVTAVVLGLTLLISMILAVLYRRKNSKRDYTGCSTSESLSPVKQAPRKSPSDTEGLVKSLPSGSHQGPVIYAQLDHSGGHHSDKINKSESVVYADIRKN
inactive: [1] -0.006 | [2] -0.026 | [3] 0.074 | [4] 0.132 | [5] 0.001 | [6] -0.009 | [7] -0.029 | [8] -0.087 | [9] -0.027 | [10] -0.107

KIF4A (UniProt O95239)
inactive: [1] 0.007 | [2] -0.002 | [3] -0.043 | [4] 0.012 | [5] -0.029 | [6] -0.061 | [7] 0.021 | [8] 0 | [9] -0.066 | [10] -0.006

MAPK14 (UniProt Q16539)
inactive: [1] -0.047 | [2] -0.004 | [3] -0.094 | [4] -0.034 | [5] -0.026 | [6] -0.037 | [7] 0.009 | [10] 0.015
active: [9] 1.03

MBOAT2 (UniProt Q6ZWT7)
UniProt Q6ZWT7, sequence (Q6ZWT7 whole entry, looked up): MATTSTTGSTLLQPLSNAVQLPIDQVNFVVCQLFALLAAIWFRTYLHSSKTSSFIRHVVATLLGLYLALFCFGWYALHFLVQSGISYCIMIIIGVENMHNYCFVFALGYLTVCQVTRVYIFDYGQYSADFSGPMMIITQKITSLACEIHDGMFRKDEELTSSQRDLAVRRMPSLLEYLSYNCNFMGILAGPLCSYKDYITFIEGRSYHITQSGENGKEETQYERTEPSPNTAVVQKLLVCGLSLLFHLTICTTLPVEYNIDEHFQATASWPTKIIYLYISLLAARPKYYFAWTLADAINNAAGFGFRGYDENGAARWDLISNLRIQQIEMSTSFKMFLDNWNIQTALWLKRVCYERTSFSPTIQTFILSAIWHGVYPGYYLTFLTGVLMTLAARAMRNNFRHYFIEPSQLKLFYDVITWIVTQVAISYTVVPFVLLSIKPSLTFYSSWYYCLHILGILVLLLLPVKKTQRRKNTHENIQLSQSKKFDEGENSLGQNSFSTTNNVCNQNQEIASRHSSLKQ
inactive: [1] -0.067 | [2] 0.061 | [3] -0.005 | [4] -0.175 | [5] 0.009 | [7] 0.106 | [8] -0.12 | [9] -0.049 | [10] 0.281
active: [6] 0.319
